# Cycloheximide cs – Cycloheximide Counterscreen for Small Molecule Inhibitors of Shiga Toxin; cell reporter, cycloheximide protein synthesis inhibition counterscreen; max response, %; actives 12% (n = 300,000); in the data active means max response mostly above about 13%, no sharp cut-off; inactive means mostly below about 14%; further: read at 38.3 µM for the half of the compounds with a filed dose; 0% is about no effect
# Shiga toxin inh – A qHTS for Small Molecule Inhibitors of Shiga Toxin; Vero cells, Shiga toxin protein synthesis inhibition reporter; inhibition, % at 38.7 µM; actives 9.2% (n = 290,000); AID 2315, 2010; in the data active means inhibition mostly above about 28%, no sharp cut-off; inactive means mostly below about 43%; further: 0% is about no effect
# AmpC no deterg – qHTS Inhibitors of AmpC Beta-Lactamase (assay without detergent) | AmpC nitrocefin hydrolysis, absorbance 480 nm, 0.0001% Triton | Potency, µM (titrated, usually from 57.1 µM), without a hit: at the highest dose activity change, negative = inhibition, actives largely listed as inhibitors | actives 0.52% (n = 330,000) | P00811;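 further: potency means the concentration at half of the fitted maximal effect; plate controls were no compound for no effect and no enzyme for full effect; nearly all actives have a fitted effect of over 20% in size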
# Target sequence (P00811 whole entry, looked up): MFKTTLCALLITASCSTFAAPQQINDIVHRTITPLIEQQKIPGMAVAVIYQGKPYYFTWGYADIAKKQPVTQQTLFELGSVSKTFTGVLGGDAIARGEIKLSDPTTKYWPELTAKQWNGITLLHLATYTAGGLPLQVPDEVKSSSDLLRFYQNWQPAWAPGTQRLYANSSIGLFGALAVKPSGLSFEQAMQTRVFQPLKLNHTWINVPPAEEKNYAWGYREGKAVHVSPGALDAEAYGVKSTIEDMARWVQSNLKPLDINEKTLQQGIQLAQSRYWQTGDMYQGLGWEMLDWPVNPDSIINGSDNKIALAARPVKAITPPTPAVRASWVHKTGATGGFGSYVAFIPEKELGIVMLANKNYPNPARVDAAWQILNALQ
#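 20 mM phosphate pH 7.0 + 0.01% (detergent screen) or 0.0001% Triton X-100; 5.3 nM AmpC reagent; cpd preinc 15 min RT; nitrocefin (800 uM stock) to start; A480 q20 s × 4 min; Activity was normalised to no-enzyme and no-compound control wells.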
# AMA1-RON2 inh – qHTS for Inhibitors of AMA1-RON; Towards Development of Antimalarial Drug Lead: Primary Screen; AlphaScreen AMA1-biotinylated RON2 peptide binding; AID 720542, 2013; Plasmodium falciparum AMA1 (3D7) - RON2 peptide interaction; Potency, µM (series often up to 58.2 µM), for inactives: at the top dose activity change, negative = inhibition, actives largely listed as inhibitors; actives 0.2% (n = 360,000);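 further: potency means the concentration at half of the fitted maximal effect; 0% = vehicle wells and -100% = peptide control; nearly all actives have a fitted effect of over 45% in size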
#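 AMA1 (3D7) with his tag at 25 nM final met compounds first, then biotinylated RON2 peptide at 25 nM; detection used donor plus acceptor beads, 10 µg/mL apiece, read by AlphaScreen after 30 min at room temperature.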
# SARS PLP yeast – qHTS of Yeast-based Assay for SARS-CoV PLP; Potency, µM (top dose mostly 32.9 µM), without a hit: at the top dose activity, positive = growth rescue, hits mostly activators; actives 0.19% (n = 330,000); S. cerevisiae expressing SARS-CoV PLpro, growth rescue; calls by dose curve; further: potency means the concentration at half of the fitted maximal effect; 0% is about no effect; nearly all actives have a fitted effect of over 55% in size
# AmpC detergent – qHTS Inhibitors of AmpC Beta-Lactamase (assay with detergent). P00811. AID 485294, 2010. actives 0.041% (n = 370,000). AmpC hydrolysis of nitrocefin, absorbance 480 nm, 0.01% Triton. Potency, µM (top dose mostly 114 µM), for inactives: at the highest dose activity change, negative = inhibition, usual class: inhibitors;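 further: potency means the concentration at half of the fitted maximal effect; 0% = no-compound wells and -100% = no-enzyme wells; nearly all actives have a fitted effect of over 25% in size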
#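 20 mM phosphate pH 7.0 + 0.01% (detergent screen) or 0.0001% Triton X-100; 5.3 nM AmpC reagent; cpd preinc 15 min RT; nitrocefin (800 uM stock) to start; A480 q20 s × 4 min; Activity was normalised to no-enzyme and no-compound control wells.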
# Active calls of the source: *; ? = inconclusive; · = no result shown; [ ] = another dose, or the depositor's remark. The entries come from a sample that favours hits as a whole. Unless noted, the call rests on the fitted dose curve; in most records, active means well fitted curve in the direction sought with a large enough effect; inconclusive means small, poorly fitted or top-dose-only effect, or another doubt; inactive means no such curve, though single readings can be large; an effect the other way counts as inactive or inconclusive.
SMILES,Cycloheximide cs,Shiga toxin inh,AmpC no deterg,AMA1-RON2 inh,SARS PLP yeast,AmpC detergent
CCc1ccc(CNC(=O)C(=O)NCC2CCCO2)cc1 (centres undefined),1,16,12%,6%,1%,-6%
CCCCCCCCN1C(=O)[C@H](CC(=O)NCC23CC4CC(CC(C4)C2)C3)C[C@@]2(C(=O)OCC)CCC=C12,·,·,·,2%,·,·
O=C(O)CCn1cc(/C=N/O)c(-c2cccc([N+](=O)[O-])c2)n1,-1,10,-12%,9%,-2%,-11%
CCCc1[nH]nc2c1C(c1ccc(OCCN3CCOCC3)c(OC)c1)C(C#N)=C(N)O2 (centres undefined),49*,54*,42%,3%,-12%,-16%
CCn1c(C(=O)NCc2cc(Br)ccc2OC)cc2oc3ccccc3c21,·,·,·,·,·,-11%
O=C(NNC(=O)c1ccc(Br)o1)c1ccc(NC(=O)c2ccccc2)cc1,-1,11,-6%[2.29 µM],15%,-1%,-2%
COc1ccc(CNC(=O)c2noc3c2CCCCC3)cc1,25*,85*,-22%,-5%,1%,?
O=C(NC(=S)Nc1ncc(Br)cc1Br)c1ccccc1,35*,94*,-20%,70%,-19%,0%
CCN1CCN(CC(O)COC(C)C)CC1 (centres undefined),1,-11,-15%,-11%,3%,-14%
COc1ccc(/C=C2\OC(=S)N(C)C2=O)cc1,11*,23,-15%,-1%,-66%,5%
CCC/C(=N\NC(=O)c1csc(C)c1C)c1cccs1,36*,84*,-17%,42%,8%,-8%
Clc1ccc(-c2nn3c(-c4ccccc4)nnc3s2)cc1,7,11,-16%,13%,4%,10%
Cc1cccc(CSc2ncc(CO)n2C)c1,20*,17,-15%,-4%,-26%,-6%
CCOC(=O)c1[nH]c2ccc(OCC)cc2c1NC(=O)CN1CCN(c2ccccc2)CC1,28*,60,-12%,9%,4%,-4%
N#C/C(=C\c1ccc(Br)s1)C(=O)N1CCN(c2ccccc2)CC1,-5,-17,-15%,-5%,3%,-2%
CCCOC(=O)c1ccc(NC(=O)c2cnccn2)cc1,26*,51*,-12%,-22%,-3%,?
O=C(CSc1ccc(-c2ccccn2)nn1)N1CCc2ccccc21,19,42*,-8%,12%,2%,-1%
CCOC(=O)c1c(C)n(Cc2ccc(F)cc2)c2ccc(O)cc12,12,-14,-39%,-3%,0%,-9%
CC1=C(c2ccc(C)c(C)c2)S(=O)(=O)N(Cc2ccc(C(=O)NCc3ccc(C)cc3)cc2)C1=O,·,·,·,·,·,-5%
S=C(NCc1cccs1)Nc1cccc2ccccc12,2,21,-13%[2.29 µM],16%,0%,?
CCOC(=O)c1ccc(NC(=O)CSc2nc3c(cc2C#N)N2CCC3CC2)cc1,·,·,·,·,·,0%
CC(=O)N=c1sc2ccccc2n1C,13,-2,-10%,-8%,3%,-7%
FC(F)(F)c1ccc(NCc2ccccn2)nc1,56*,97*,1%,4%,-2%,-23%
CCN(CC)CCCn1c(=S)[nH]c2ccc(Cl)cc2c1=O,-2,-6,0.28µM*,3%,3%,1%
CC1CC(NC(=O)c2cc3c(=O)n4ccccc4nc3n2C)CC(C)(C)C1 (centres undefined),-3,-2,25%,15%,10%,0%
SMILES,Cycloheximide cs,Shiga toxin inh,AmpC no deterg,AMA1-RON2 inh,SARS PLP yeast,AmpC detergent
Cc1ccc(Nc2nc(CSc3nnc(-c4cccs4)o3)cs2)cc1,48*,74*,4%,-5%,-13%,?
Cc1ccc(NC(=O)CSc2ncn[nH]2)cc1,14*,36,-15%,19%,-5%,3%
CCOc1ccc(CCNC(=O)c2ccc(CS(=O)Cc3ccccc3Cl)o2)cc1 (centres undefined),16*,35,72%,-4%,-15%,-12%
Cc1ccc(C(=O)NNC(=O)c2ccc(NS(=O)(=O)c3cccs3)cc2)o1,·,·,-27%,0%,-9%,-1%
O=[N+]([O-])/C=C/c1cn(Cc2ccc(F)cc2)c2ccccc12,1,-17,18µM*,-23%,-30%,?
COCCCNC(=O)/C=C/c1ccc(Cl)cc1Cl,17*,54*,7%,-3%,4%,-1%
Cc1nn(CCOc2ccccc2)c(=O)n1-c1c(F)cccc1F,52*,33*,1%,0%,-2%,-7%
Oc1ccccc1C1=Nc2nc3ccccc3n2C(c2ccccc2)C1 (centres undefined),49*,84*,-24%,-4%,-14%,0%
COc1ccc(-c2nn(-c3ccccc3)cc2/C=C/C(=O)O)cc1[N+](=O)[O-],13*,41,-20%,-1%,7%,9%
COc1ccc(C)cc1NC(=O)c1cnc2scc(C)n2c1=O,-2,0,-11%,18%,-5%,?
C=CCn1c(C)cc(C(=O)CSc2nnc(NC(C)C)s2)c1C,8,4,-12%,-1%,-18%,-1%
Cc1cccc(OCCCCCN2CCOCC2)c1,9,21,-5%,-8%,7%,-12%
Cc1ccccc1Nc1nc(-c2ccccc2)c(C(=O)Nc2cccnc2)s1,16*,-16,-29%,-7%,-21%,-9%
CCOC(=O)c1ccc(NC(=O)c2ccccc2C)cc1,53*,86*,-23%,22%,-30%,?
Cc1ccc(Cl)cc1Nc1nc(-c2sc(NC(=O)c3ccccc3)nc2C)cs1,12,38,-43%,·,3%,-9%
Cc1c(C(=O)OCC(=O)N2C(C)CCCC2C)oc2ccccc12 (centres undefined),50*,96*,44%,8%,5%,?
Cc1ccc2nc(SCC(=O)N3CCOCC3)[nH]c2c1,38*,56*,19%,-9%,10%,-12%
C/C(=N\NC(=O)c1cccc(Br)c1)c1ccc(Br)cc1,33*,54*,-28%,12%,0%,4%
Cc1ccc2c(c1)Oc1ccc(NC(=O)CCl)cc1C(=O)N2,13,-16,-37%,-9%,1%,-3%
COc1ccc(-c2cn3c(C)c(C(=O)NCCN4CCOCC4)sc3n2)cc1,6,9,136%,2%,-4%,2%
Cc1ccc(-c2csc(-c3c(N)c(C(=O)c4ccc5c(c4)OCO5)n4ccccc34)n2)cc1C,·,·,·,·,·,23%
Cc1cccc(Oc2ccc3c(c2)Oc2ccccc2NC3=O)c1,·,·,·,·,·,-2%

# Compound activity deposited in PubChem BioAssay by National Center for Advancing Translational Sciences (NCATS).
